Screen size: about 350,000 compounds; about 2,700 (0.77%) were called active. What follows is part of a selection rich in actives, with near analogues and random picks from the rest. Values without a mark were called inactive.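 How the source made its calls: active means inhibition reaching at least a set limit at 20 µM in the primary screen (cut at about 59% in these data); inactive means the rest.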
Each compound was assayed on glucose-6-phosphate dehydrogenase-6-phosphogluconolactonase (Plasmodium falciparum 3D7) (assay: inhibition of malaria parasite G6PD (PfGluPho) – biochemical, fluorescence intensity, uHTS, primary screen (AID 504690;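 further: 0% = DMSO wells with substrate and 100% = DMSO wells lacking glucose-6-phosphate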)). Details: PfGluPho enzyme, NADPH resazurin-diaphorase fluorescence; at 20 µM; active compounds read high.
Work on `O=C(O)C1CCN(c2ccc([N+](=O)[O-])cc2[N+](=O)[O-])CC1` yielded an inhibition of -6.12%. `CC(=O)Nc1ccc(-c2cn3cccnc3n2)cc1` was tested, and the inhibition was 2.85%. `O=C1OC(Oc2ccc(Br)cc2)(c2ccccc2)c2ccccc21` (centres undefined) was tested, and the inhibition was 69.2% (active). `CCCCN1CC(C)(C)[C@H](CC(=O)Nc2ccc(Br)cc2)C1=O` was tested, and the inhibition was 21.2%. For `CCC(=C/c1sc2ccc3ccccc3c2[n+]1C)/C=C1\Sc2ccc3ccccc3c2N1C`, the inhibition was 113% (active). Compound `COc1ccc(Cl)cc1NC(=O)COc1ccc2c(c1)OCO2` has an inhibition of -7.15%. `CCc1cccc(C)c1NS(=O)(=O)c1cc(Br)cnc1N` was tested, and the inhibition was -9.37%. `Cc1ccc(-n2c(C)cc(C(=O)CSc3nnc4ccccn34)c2C)cc1` gave an inhibition of 26.1%. In the case of `O=C1CSC(=S)N1/N=C/c1ccc(O)c([N+](=O)[O-])c1`, the inhibition is reported as 18.4%. `COc1ccc(C(C)NC(=O)C2CCCC2)cc1` (centres undefined) was tested, and the inhibition was -12.4%. In the case of `O=S(=O)(NC1CC1)c1ccc(F)c(F)c1`, the inhibition is reported as 1.75%. `COc1cc2c(cc1OC)C(C(=O)NCc1ccco1)C1c3ccccc3CCN1C2=O` (centres undefined) gave an inhibition of 0.17%. `Cc1cccc(C(=O)OC(C)C(=O)NC2CCCc3ccccc32)c1O` (centres undefined) gave an inhibition of -19.6%. With `Cn1sc(=O)c2cc(S(=O)(=O)NC3CC3)ccc21` the inhibition was 66.3% (active). `Cc1ccc(-n2nc(-c3ccco3)cc2C(=O)NCc2cccnc2)cc1` was tested, and the inhibition was 38.2%. Compound `S=C(Nc1cccnc1)Nc1ccccn1` has an inhibition of 7.51%. Compound `O=C(CNS(=O)(=O)c1ccc(Br)s1)N1CCN(C(=O)c2ccco2)CC1` has an inhibition of -12.2%. For `CCc1cccc(C)c1N1C(=O)CN(Cc2ccccc2)C1=S`, the inhibition was 8.09%. `Cc1cccc(OCC(=O)NCC(=O)N/N=C/c2ccc(N(C)C)cc2)c1` showed an inhibition of 17.1%. Work on `CCOc1ccc(NC(=O)c2cc(C)nc3ccccc23)cc1` yielded an inhibition of 6.27%. For `COc1ccccc1-n1c(=S)[nH]c2c(sc(=S)n2-c2ccc(C)cc2C)c1=O`, the inhibition was 78.9% (active). Work on `COc1ccc(Nc2ncnc3sc(C)cc23)cc1` yielded an inhibition of 4.18%. `Cc1ccc(NC(=O)Cn2sc3ccccc3c2=O)cc1` was tested, and the inhibition was 125% (active). With `COc1ccc(Cl)cc1-n1c(=S)sc2c(=O)n(-c3ccc(F)cc3)c(SCC(=O)O)nc21` the inhibition was 86.6% (active). With `O=c1c2c(nc3cc(-c4cccc(Cl)c4)[nH]n13)CCCC2` the inhibition was 75% (active). For `Cc1ccc(/C=C/C(=O)Nc2ccc([N+](=O)[O-])c(NC(=O)/C=C/c3ccc(C)o3)c2)o1`, the inhibition was 82.9% (active). `COc1cccc(C(CC(=O)NCCN2CCOCC2)NS(=O)(=O)c2ccc(C)cc2)c1OC` (centres undefined) gave an inhibition of 11%. Compound `CC(C)(C)n1ncc2c(=O)n(Cc3c(Cl)cccc3Br)cnc21` has an inhibition of -2.98%. In the case of `O=C(COC(=O)c1cccc(Cl)c1)NC1CCCCCCC1`, the inhibition is reported as 17.2%. In the case of `COc1ccc(OCc2nnc3n2N=C(c2ccccc2)C(CC(=O)O)S3)cc1` (centres undefined), the inhibition is reported as 88.1% (active). `COc1ccccc1N1CCN(c2nc(C)cc(=O)[nH]2)CC1` showed an inhibition of 15.1%. Work on `CC[C@@H](C)[C@@H]1CN([C@@H](C)CN2CCC[C@H]2CN2C(N)=NC[C@H]2C(C)C)C(=N)N1CCc1ccc(Cl)c(Cl)c1` yielded an inhibition of -10.9%. In the case of `S=C(c1ccc(-c2ccccc2)o1)N1CCCCC1`, the inhibition is reported as 52.2%. With `CCOC(OCC)c1ccc(/C=C\c2nccc(N)n2)cc1` the inhibition was 5.93%. `CCc1nonc1NC(=O)c1oc2ccc(Cl)cc2c1C` showed an inhibition of -9.82%. `COc1ccc(Cl)cc1NC(=O)CN(C)C(=O)c1cc2ccccc2cc1OC` showed an inhibition of 11.4%. In the case of `COCCNC(=O)NC(=O)COC(=O)C1(c2ccc(Cl)cc2)CC1`, the inhibition is reported as 8.76%. `O=[N+]([O-])c1ccc(COc2ccccc2CN2CCOCC2)cc1` showed an inhibition of 36.1%. In the case of `O=C(CCn1nnc2ccccc21)OCC(=O)c1ccc([N+](=O)[O-])cc1`, the inhibition is reported as 59.2% (active). Compound `CC(C)(C)NS(=O)(=O)CC12CCC(CC1=O)C2(C)C` (centres undefined) has an inhibition of -13.3%. In the case of `CCOc1ccc(/C(O)=C2\C(=O)C(=O)N(c3ccc(OC)cc3)C2c2ccccc2[N+](=O)[O-])cc1` (centres undefined), the inhibition is reported as -3.26%. `O=C(CN1CCOCC1)Nc1ccccc1` showed an inhibition of -18.6%. For `COc1cccc(NC(=O)NCc2ccc(F)cc2)c1`, the inhibition was 75.8% (active). In the case of `C=CCc1ccccc1OCC(=O)N/N=C/c1ccccc1OCC`, the inhibition is reported as 105% (active). With `CC(C)(C)NC(=O)COc1ccc(CNc2ccc3[nH]c(=O)[nH]c3c2)cc1` the inhibition was 94.7% (active). Work on `NC(=O)c1cc(-c2cccnc2)nc2ccc(Br)cc12` yielded an inhibition of 14.2%. Work on `CCCCCN(C(=O)CCC(=O)OCC(=O)NCc1ccc(OC)cc1)c1c(N)n(CCCC)c(=O)[nH]c1=O` yielded an inhibition of 6.98%. With `O=C(N/N=C\c1cccnc1)c1cc(-c2ccccc2)nc2c(Cl)cccc12` the inhibition was 8.75%. Work on `O/N=C(\c1ccc2c(c1)OCCO2)C1CCCCC1` yielded an inhibition of -2.41%. Compound `Cc1ccc(N(C(=O)CC2NC(=O)NC2=O)C2(C(=O)NC3CCCC3)CCCCC2)cc1` (centres undefined) has an inhibition of 2.93%. Compound `NS(=O)(=O)c1ccc(CNC(=O)c2cc(S(=O)(=O)N3CCOCC3)ccc2N2CCCC2)cc1` has an inhibition of 2.61%. For `CC1=CC(C)(C)Nc2ccc(OC(=O)CN3C(=O)C4CCCCC4C3=O)cc21` (centres undefined), the inhibition was 70.6% (active). `C/C(=N/NC(=O)c1cc(Cl)ccc1O)C12CC3CC(CC(C3)C1)C2` showed an inhibition of 50.1%. `O=C(O)C1CCCN1c1nc(Cl)ccc1[N+](=O)[O-]` (centres undefined) was tested, and the inhibition was 26.3%. For `COc1cc(S(=O)(=O)N2CCOCC2)ccc1NC(=O)COc1ccc(N(C)S(=O)(=O)c2ccc(C)cc2)cc1`, the inhibition was 3.13%. `O=C(N/N=C/c1cccc(Br)c1)c1ccc(N2CCCC2=O)cc1` gave an inhibition of 9.79%. `COc1cccc(C(=O)Nc2c3c(nn2-c2cccc(C)c2C)CS(=O)(=O)C3)c1OC` showed an inhibition of 8.42%. For `CCCCn1c(N)c(N(CC(C)C)C(=O)c2cccc(S(=O)(=O)N3CC(C)OC(C)C3)c2)c(=O)[nH]c1=O` (centres undefined), the inhibition was -1.62%. With `Nc1cccc2c1C(=O)N(Cc1nnc(-c3ccccc3Br)o1)C2=O` the inhibition was -11.2%. With `COc1cc(C2CC(=O)N3CN(Cc4ccccc4)CSC3=C2C#N)ccc1OCc1ccccc1` (centres undefined) the inhibition was 61.5% (active). For `COC(=O)C1(CCSC)NC(c2ccc(OC)cc2OC)C2C(=O)N(c3cccc(C(C)=O)c3)C(=O)C21` (centres undefined), the inhibition was -2.47%. In the case of `CCOC(=O)c1cc(-c2sc(NC(=O)c3ccccc3)nc2C)n(CCO)n1`, the inhibition is reported as 5.2%. In the case of `O=C(c1ccc(S(=O)(=O)N2CCCC2)cc1)N1CCN(c2ccccc2F)CC1`, the inhibition is reported as 7.54%. `CC(C)CCC(=O)Nc1cc(S(=O)(=O)N2CCOCC2)ccc1N1CCCC1` was tested, and the inhibition was 10.5%. Work on `O=C(CCc1ccc(O)cc1)NN=Cc1cc(Br)ccc1O` yielded an inhibition of -4.92%. `C=CCOc1ccc(Cl)cc1CNCCCN1CCOCC1` gave an inhibition of -22.9%. `C=CCOc1ccc(C(=O)Nc2ccccc2C(=O)N2CCCC2)cc1` showed an inhibition of 15.3%. `O=C(Nc1ccc2ccccc2c1[N+](=O)[O-])c1ccccc1` gave an inhibition of 33.8%. For `O=S(=O)(Nc1cccc(Oc2ccc(Cl)cc2)n1)c1ccc(F)cc1`, the inhibition was -6%. Compound `COC(=O)CCCC1=CC2=CC(=O)C(C)(OC(=O)c3cccs3)C(=O)C2=CN1c1cccc(C#N)c1` (centres undefined) has an inhibition of 31.5%. For `O=C(NC1=CC(=O)c2ccccc2C1=O)c1ccccc1`, the inhibition was 80.4% (active). Compound `Cc1ccc(S(=O)(=O)c2cc3c(=O)n4cccc(C)c4nc3n(CCc3ccccc3)c2=N)cc1C` has an inhibition of -4.62%. `CN(Cc1ccco1)S(=O)(=O)c1nnc(NC(=O)c2ccccc2)s1` showed an inhibition of 58.2%. `FC(F)(F)c1ccc2c3n(nc2c1)CCN=C3c1ccc(Cl)cc1` was tested, and the inhibition was 21.6%. `CC(=O)c1cccc(NC(=O)COc2ccc(S(=O)(=O)N3CCOCC3)cc2)c1` showed an inhibition of 3.48%. With `CCOc1ccc(S(=O)(=O)N2CCCC(C(=O)N3CCC(C(N)=O)CC3)C2)cc1Cl` (centres undefined) the inhibition was -4.54%. For `CC1CCCC(N2CCN(C(=O)c3ccc(F)cc3)CC2)C1` (centres undefined), the inhibition was 12.6%. For `O=C(OCc1cn([C@@H]2C[C@H](c3ccc(Cl)cc3)N(Cc3cccs3)C[C@H]2O)nn1)c1ccccc1`, the inhibition was 11.3%. Work on `Cc1ccc(OCCOCCOc2ccc(Br)cc2/C=N\NC(=O)c2ccncc2)cc1` yielded an inhibition of 40.5%. `Cc1ccc(OCC(=O)NC(C)c2ccccc2)c([N+](=O)[O-])n1` (centres undefined) showed an inhibition of -11.2%. `COc1cccc(C(=O)Nc2ccc3nc4n(c(=O)c3c2)CCCCC4)c1` was tested, and the inhibition was 20%. `O=C(NCCN1CCCC(O)C1)c1cc(COc2c(F)cccc2F)on1` (centres undefined) gave an inhibition of -19.2%. In the case of `O=C1CC(C(F)(F)C(F)(F)C(F)(F)C(F)(F)F)=Nc2ccccc2N1`, the inhibition is reported as 6.19%. In the case of `C=CCn1c(SCC(N)=O)nnc1-c1cc2c(s1)CCC(CC)C2` (centres undefined), the inhibition is reported as 2.97%. `Cc1ccc2c(c1)N(CC(=O)NCC1CCCO1)C(=O)CO2` (centres undefined) gave an inhibition of 0.68%. With `O=[N+]([O-])c1c(NCCO)cc(Sc2nc3ccccc3s2)c2nonc12` the inhibition was 89.2% (active). `CCN(CC)S(=O)(=O)c1cccc(-c2n[nH]c(=S)n2/N=C/c2ccc(C(=O)OC)cc2)c1` showed an inhibition of 13.1%. In the case of `O=C(CN1CCN(c2cccc(Cl)c2)CC1)Nc1ccc(S(=O)(=O)N2CCOCC2)cc1`, the inhibition is reported as 7.9%. `O=C(NC1CCc2ccccc21)C12CN(Cc3ccccc3)CC1C(c1cccc([N+](=O)[O-])c1)=NO2` (centres undefined) was tested, and the inhibition was 3.16%. With `Cc1noc(C)c1CSc1nc2cc(S(=O)(=O)N3CCOCC3)ccc2o1` the inhibition was 46.6%. `CN1CCN(c2ccc(NC(=O)c3ccc4c(c3)OCCO4)cc2Cl)CC1` was tested, and the inhibition was 68.3% (active). With `Cc1cccc(C)c1NC(=O)C1CCCN1C(=O)OC(C)(C)C` (centres undefined) the inhibition was -0.36%. For `O=C1/C(=C\c2ccc([N+](=O)[O-])cc2)CS(=O)(=O)C/C1=C/c1ccc([N+](=O)[O-])cc1`, the inhibition was 77.6% (active). `CSc1ccc(S(=O)(=O)N2CCC(C(=O)NCc3ccncc3)CC2)cc1` gave an inhibition of -30.2%.
